Rows were chosen to be rich in hits. Some 2.9% of all compounds tested hit in one or more screens of this group.
LYPLA1 inh: blocks human lysophospholipase 1, a PME1 counter-screen. 320,000 tested, 0.16% active. recombinant LYPLA1, FP-Rh probe fluorescence polarization. O75608. inhibition, % at 5.9 µM. AID 2174;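 active means inhibition above the mean of all tested compounds plus 3 SD, set per campaign, cut at about 14% in these data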;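 further: inhibitors block serine hydrolase probe labeling of LYPLA1 so polarization falls; 0% = enzyme with DMSO and 100% = wells lacking LYPLA1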
PAFAH1B3 FP inh: PAFAH1B3 (human) inhibition; 340,000 tested, 0.28% active; recombinant PAFAH1B3, FP-rhodamine probe, fluorescence polarization; inhibition, % at 3.39 µM; Q15102;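 active means inhibition above the screen-wide average of all tested compounds plus 3 SD, cut at about 25% in these data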;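 further: 0% = enzyme with DMSO only and 100% = wells lacking PAFAH1B3 protein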
PAFAH2 inh: inhibitors of human PAFAH2; recombinant PAFAH2, FP-rhodamine activity probe, fluorescence polarization; AID 492956; inhibition, % at 3.39 µM; 340,000 tested, 0.99% active; Q99487;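 active means inhibition above the mean over all tested compounds plus 3 SD, cut at about 30% in these data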;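 further: inhibitors block probe labeling of enzyme so polarization drops; 0% = enzyme with DMSO and 100% = wells lacking PAFAH2 protein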
pPAFAH inh: pPAFAH (human) enzyme inhibition. Q13093. recombinant pPAFAH, FP-rhodamine probe fluorescence polarization. inhibition, % at 3.39 µM. 330,000 tested, 1.5% active. AID 463082;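 active means inhibition above the mean inhibition across the screen plus 3 SD, cut at about 25% in these data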;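 further: inhibitors block binding of the rhodamine activity-based probe so polarization drops; 0% = enzyme with DMSO and 100% = wells lacking pPAFAH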
Target sequence (Q13093 whole entry, looked up): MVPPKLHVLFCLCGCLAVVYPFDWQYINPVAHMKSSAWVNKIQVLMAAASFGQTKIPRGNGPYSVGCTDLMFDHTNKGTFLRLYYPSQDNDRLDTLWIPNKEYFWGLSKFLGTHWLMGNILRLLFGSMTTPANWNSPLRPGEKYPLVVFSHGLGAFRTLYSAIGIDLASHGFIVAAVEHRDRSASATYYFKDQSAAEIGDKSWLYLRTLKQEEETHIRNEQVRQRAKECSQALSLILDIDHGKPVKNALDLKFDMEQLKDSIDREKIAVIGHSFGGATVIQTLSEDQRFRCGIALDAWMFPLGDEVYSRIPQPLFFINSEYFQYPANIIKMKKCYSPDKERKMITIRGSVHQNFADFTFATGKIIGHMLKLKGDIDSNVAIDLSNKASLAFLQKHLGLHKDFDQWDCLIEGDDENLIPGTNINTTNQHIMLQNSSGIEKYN
PAFAH1B2 inh: inhibitors of human PAFAH1B2; AID 492953; recombinant PAFAH1B2, FP-rhodamine activity probe, fluorescence polarization; inhibition, % at 3.39 µM; P68402; 340,000 tested, 1.2% active;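 active means inhibition above the mean of all tested compounds plus 3 SD, cut at about 24% in these data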;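 further: 0% = enzyme with DMSO and 100% = wells lacking PAFAH1B2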
LYPLA2 counter: blocks human lysophospholipase 2, a PME1 counter-screen. recombinant LYPLA2, FP-Rh probe fluorescence polarization. inhibition, % at 5.9 µM. 320,000 tested, 0.38% active. AID 2177;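 active means inhibition above the screen-wide mean plus 3 SD, limit set per campaign, cut at about 26% in these data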;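 further: 0% = LYPLA2 with DMSO and 100% = wells lacking LYPLA2 enzyme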
Target sequence (O95372 whole entry, looked up): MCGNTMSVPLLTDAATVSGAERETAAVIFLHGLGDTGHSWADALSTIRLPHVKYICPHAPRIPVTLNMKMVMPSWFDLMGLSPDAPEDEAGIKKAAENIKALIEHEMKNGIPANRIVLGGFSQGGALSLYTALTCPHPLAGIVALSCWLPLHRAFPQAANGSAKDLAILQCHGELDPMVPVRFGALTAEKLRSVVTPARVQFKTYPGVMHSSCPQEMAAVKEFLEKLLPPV
An asterisk follows results filed as active.

What do the screens show for `CCc1ccc(C2CC(c3ccc(Cl)cc3)n3nc(N)nc3N2)cc1` (stereo unspecified)?
LYPLA1 inh: -0.8; PAFAH1B3 FP inh: 5.2; PAFAH2 inh: 4.8; pPAFAH inh: -3.2; PAFAH1B2 inh: 36.2*; LYPLA2 counter: -5.4

What do the screens show for `CCn1ncc(/C=N\NC(=O)COc2cc(C)cc(C)c2)c1C`?
LYPLA1 inh: -1.1; PAFAH1B3 FP inh: 4.2; PAFAH2 inh: 1.5; pPAFAH inh: -4.2; PAFAH1B2 inh: -0.5; LYPLA2 counter: 4.8

Results for C[C@H](CO)N1C[C@H](C)[C@H](CN(C)CC2CCCCC2)Oc2ccc(NS(=O)(=O)c3ccc(F)cc3)cc2CC1=O ?
PAFAH1B3 FP inh: 10.8; PAFAH2 inh: 4.8; pPAFAH inh: 29.9*; PAFAH1B2 inh: 3.5

How did COc1ccc(NC(=O)CSc2nncn2C)cc1OC do in these assays?
LYPLA1 inh: 1.5; PAFAH1B3 FP inh: 1.5; PAFAH2 inh: 3.7; pPAFAH inh: -2.9; PAFAH1B2 inh: 4.4; LYPLA2 counter: -2.7

What do the screens show for `COc1cccc(C2C(C#N)=C(N)Oc3cc(N)ccc32)c1OC` (stereo unspecified)?
LYPLA1 inh: -5.6; PAFAH1B3 FP inh: -1.1; PAFAH2 inh: 1.5; pPAFAH inh: 23.5; PAFAH1B2 inh: 4.9; LYPLA2 counter: -9.4

What do the screens show for `CCN(CC)c1ccc(/C=C2/C(=O)c3ccc(C(=O)O)cc3C2=O)cc1`?
LYPLA1 inh: -2.5; PAFAH1B3 FP inh: -7.4; PAFAH2 inh: 17.9; pPAFAH inh: 28.3*; PAFAH1B2 inh: -8.2; LYPLA2 counter: -5.9

What do the screens show for `CCC(C)(C)C1CCc2[nH]nc(C(=O)NCCNC(=O)OC(C)(C)C)c2C1` (stereo unspecified)?
LYPLA1 inh: -1.6; PAFAH1B3 FP inh: 2.4; PAFAH2 inh: 3.9; pPAFAH inh: 4.7; PAFAH1B2 inh: 27.7*; LYPLA2 counter: 3.0

How did O=C(CN1C(=O)C(=O)c2ccccc21)NCCc1ccccc1 do in these assays?
LYPLA1 inh: 3.6; PAFAH1B3 FP inh: 5.5; PAFAH2 inh: 1.3; pPAFAH inh: 11.6; PAFAH1B2 inh: -1.4; LYPLA2 counter: 8.7

What do the screens show for `CC(=O)Nc1ccc(NC(=O)c2cc(=O)c3ccccc3o2)cc1`?
LYPLA1 inh: -0.6; PAFAH1B3 FP inh: 5.4; PAFAH2 inh: 0.6; pPAFAH inh: 27.7*; PAFAH1B2 inh: 3.5; LYPLA2 counter: 3.3

What do the screens show for `Cc1ccc(S(=O)(=O)N2CCN(C(=O)N(c3ccccc3)c3ccccc3)CC2)cc1`?
LYPLA1 inh: -1.0; PAFAH1B3 FP inh: 3.2; PAFAH2 inh: 12.4; pPAFAH inh: 3.7; PAFAH1B2 inh: 25.7*; LYPLA2 counter: 0.5

Results for COC(=O)c1ccccc1Nc1ccccc1 ?
LYPLA1 inh: 2.9; PAFAH1B3 FP inh: 3.4; PAFAH2 inh: 0.3; pPAFAH inh: 4.0; PAFAH1B2 inh: -1.4; LYPLA2 counter: -1.5

How did CCN(CC(=O)Nc1ccc(NC(C)=O)cc1)C(=O)C1CCC1 do in these assays?
LYPLA1 inh: 0.9; PAFAH1B3 FP inh: 1.3; PAFAH2 inh: -6.6; pPAFAH inh: 0.5; PAFAH1B2 inh: 2.5; LYPLA2 counter: 6.1

Results for O=C(COC(=O)c1ccc(Cl)nc1)NCc1ccc(F)cc1 ?
PAFAH1B3 FP inh: 0.7; PAFAH2 inh: 11.3; pPAFAH inh: 9.2; PAFAH1B2 inh: -3.5

What do the screens show for `O=[N+]([O-])c1ccc(NN=Cc2cccc3ccccc23)nc1`?
PAFAH1B3 FP inh: 0.9; PAFAH2 inh: 4.1; PAFAH1B2 inh: 1.6

What do the screens show for `N/C(=N\OC(=O)C1CCCCC1)c1ccc(Br)cc1`?
LYPLA1 inh: 1.0; PAFAH1B3 FP inh: 13.7; PAFAH2 inh: 3.4; pPAFAH inh: -1.7; PAFAH1B2 inh: 6.0; LYPLA2 counter: -5.4

Results for O=C(CCCN1C(=O)/C(=C\c2ccco2)SC1=S)Nc1ccc2ccccc2c1 ?
LYPLA1 inh: -13.1; PAFAH1B3 FP inh: -4.5; PAFAH2 inh: -13.2; pPAFAH inh: 28.4*; PAFAH1B2 inh: -6.8; LYPLA2 counter: -7.9

Results for CNC(=O)c1ccsc1NC(=O)C1CCN(S(=O)(=O)c2ccc(Cl)s2)CC1 ?
LYPLA1 inh: 0.6; PAFAH1B3 FP inh: 4.9; PAFAH2 inh: 0.9; pPAFAH inh: 4.3; PAFAH1B2 inh: 26.9*; LYPLA2 counter: -2.8

How did COCCNC(=O)c1cccc(NS(=O)(=O)c2cccc3cccnc23)c1 do in these assays?
LYPLA1 inh: -1.9; PAFAH1B3 FP inh: -11.1; PAFAH2 inh: -1.0; pPAFAH inh: 1.9; PAFAH1B2 inh: 3.7; LYPLA2 counter: -5.6

What do the screens show for `CN(CC(=O)Nc1ccc(Cl)cc1)C1CCCCC1`?
LYPLA1 inh: -2.0; PAFAH1B3 FP inh: 5.5; PAFAH2 inh: -3.8; pPAFAH inh: -1.2; PAFAH1B2 inh: 8.5; LYPLA2 counter: -6.3

What do the screens show for `Cc1cc([N+](=O)[O-])c2c(c1C)C1C=CCC1C(c1ccccn1)N2` (stereo unspecified)?
LYPLA1 inh: -0.2; pPAFAH inh: 27.5*; LYPLA2 counter: 5.7

How did CS/C(N)=N/N=C/c1c(O)ccc2ccccc12 do in these assays?
LYPLA1 inh: 1.5; PAFAH1B3 FP inh: 7.7; PAFAH2 inh: 9.9; pPAFAH inh: 6.4; PAFAH1B2 inh: 2.5; LYPLA2 counter: 6.7

Results for Cc1ccc(S(=O)(=O)N2CCN(C(=S)NCCc3ccccc3)CC2)cc1 ?
LYPLA1 inh: 2.0; PAFAH1B3 FP inh: 9.8; PAFAH2 inh: 2.2; pPAFAH inh: 0.4; PAFAH1B2 inh: 44.9*; LYPLA2 counter: 8.6

Results for O=C(COC(=O)COc1ccc(Cl)cc1)NCCCc1ccccc1 ?
PAFAH1B3 FP inh: -0.1; PAFAH2 inh: 5.1; pPAFAH inh: 14.3; PAFAH1B2 inh: 29.4*

How did CC1CCCC(NC(=O)COC(=O)Cc2ccc(Cl)cc2)C1C (stereo unspecified) do in these assays?
PAFAH1B3 FP inh: 15.2; PAFAH2 inh: 15.9; pPAFAH inh: 28.1*; PAFAH1B2 inh: 20.4

How did COc1cc(C(=O)OCC(=O)Nc2ccc(F)cc2F)cc(OC)c1OC do in these assays?
LYPLA1 inh: 1.9; PAFAH1B3 FP inh: 2.0; PAFAH2 inh: 3.9; pPAFAH inh: -2.8; PAFAH1B2 inh: 1.1; LYPLA2 counter: 3.8

What do the screens show for `Cc1cc(CN2CCC(n3nccc3NC(=O)c3ccccc3Cl)CC2)cc(C)c1O`?
LYPLA1 inh: -0.7; PAFAH1B3 FP inh: 2.2; PAFAH2 inh: 4.2; pPAFAH inh: 0.0; PAFAH1B2 inh: 1.0; LYPLA2 counter: 6.1

Results for Cc1cc(C)cc(NC(=O)Nc2ccc(-n3ccc(C(F)(F)F)n3)cc2)c1 ?
LYPLA1 inh: -9.1; PAFAH1B3 FP inh: 6.7; PAFAH2 inh: 2.3; pPAFAH inh: -24.3; PAFAH1B2 inh: 49.0*; LYPLA2 counter: -4.4

Results for CN(Cc1cccs1)C(=O)CCNS(=O)(=O)c1ccc(Br)cc1 ?
LYPLA1 inh: 4.6; PAFAH1B3 FP inh: 13.6; PAFAH2 inh: 10.5; pPAFAH inh: 4.1; PAFAH1B2 inh: 31.8*; LYPLA2 counter: 0.5

From PubChem BioAssay
